# Screening data as filed in PubChem.
# CYP2C9 act: human CYP2C9 activators, primary screen, biochemical, luminescence; Cytochrome P450 2C9 (Homo sapiens), P11712; recombinant CYP2C9, luciferin-H conversion; active compounds read high; factor 1 = untreated enzyme, 0 = blocked; activation factor at 5 µM; 1.4% of 96,000 active; AID 1024, 2008;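 active means activation factor of 2 or more for CYP2C9 at a 5 µM dose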;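 further: 0 = sulfaphenazole-blocked wells and 1 = vehicle-only wells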
# CYP2C9 inhib: blockers of cytochrome P450 2C9 activity – biochemical, luminescence, ADME assay, primary screen; CYP2C9 Supersomes, luciferin-H conversion; inhibition, % at 5 µM; 20% of 96,000 active;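 active means blocking of liver enzyme CYP2C9 beyond about 50% at 5 µM, limit read from the data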
# sEH inh: soluble epoxide hydrolase inhibitors, primary screen, biochemical, human sEH; Bifunctional epoxide hydrolase 2 (Homo sapiens), P34913; inhibition, % at 2 µM; AID 707, 2007; recombinant human sEH enzymatic activity assay; 0.34% of 91,000 active; in the data active means inhibition above about 80%
# CYP2C19 inhib: blockers of cytochrome P450 2C19 activity – biochemical, luminescence, ADME assay, primary screen | P33261 | CYP2C19 Supersomes, luciferin-H EGE luminescence, 30 min | inhibition, % at 5 µM | 21% of 96,000 active;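 active means CYP2C19 inhibition above a set limit at 5 µM in the primary screen, cut at about 50% in these data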;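 further: plate controls were negative control wells for no effect and 2.5 mM tranylcypromine positive control for full effect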
# Target sequence (P33261 whole entry, looked up): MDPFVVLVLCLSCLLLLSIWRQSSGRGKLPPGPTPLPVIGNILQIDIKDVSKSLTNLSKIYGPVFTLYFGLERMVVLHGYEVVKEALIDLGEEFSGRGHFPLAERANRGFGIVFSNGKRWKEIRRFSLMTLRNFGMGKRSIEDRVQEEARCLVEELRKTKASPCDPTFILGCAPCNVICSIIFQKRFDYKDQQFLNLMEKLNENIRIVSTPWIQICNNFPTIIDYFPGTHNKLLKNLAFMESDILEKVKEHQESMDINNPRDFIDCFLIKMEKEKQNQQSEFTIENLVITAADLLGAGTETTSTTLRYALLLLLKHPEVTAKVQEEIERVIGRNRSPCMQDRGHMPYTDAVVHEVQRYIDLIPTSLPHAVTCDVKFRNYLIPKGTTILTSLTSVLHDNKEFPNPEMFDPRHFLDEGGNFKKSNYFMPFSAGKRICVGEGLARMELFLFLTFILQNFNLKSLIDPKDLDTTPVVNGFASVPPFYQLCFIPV
# sEH activator: soluble epoxide hydrolase activators, primary screen, biochemical, human sEH; activation, % at 2 µM; purified human sEH enzymatic activity, activator screen; AID 717, 2007; 0.04% of 91,000 active; in the data active means activation above about 37%
# CYP2C19 act: human CYP2C19 activators, primary screen, biochemical, luminescence | AID 1025, 2008 | activation factor at 5 µM | 96,000 tested, under 10 active | Cytochrome P450 2C19 (Homo sapiens), P33261 | recombinant CYP2C19, luciferin-H EGE luminescence; active compounds read high; 0 = fully inhibited enzyme, 1 = untreated enzyme;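 active means activation factor of at least 2 at 5 µM in the primary screen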;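 further: 0 = wells with 2.5 mM tranylcypromine and 1 = vehicle-only wells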
# Active calls of the source: *; · = no result given. Hits are enriched below; roughly 27% of the tested compounds scored in any of these assays.
SMILES,CYP2C9 act,CYP2C9 inhib,sEH inh,CYP2C19 inhib,sEH activator,CYP2C19 act
COCCn1c(SCc2nnc(-c3ccccc3)o2)nc2sc3c(c2c1=O)CCC3,0.1,87.1*,2.5,48.1,-2.1,0.5
Cc1nonc1NC(=O)CSc1nc(C2CCCCC2)nc2ccccc12,0.5,50.1*,6.9,1.6,-8.1,1
COC(=O)C1=C(C)N(CCc2ccc(OC)c(OC)c2)C(=O)/C1=C\N(C)C,1,2.6,4.3,13.8,-3.4,0.9
CNC(=O)c1cc(S(=O)(=O)N(C)C)ccc1Cl,1.2,-15.9,9.0,-14.1,-7.8,1.1
CS(=O)(=O)N(CC(=O)N1CCCC1)c1ccc2c(c1)OCCO2,0.7,25.3,6.7,22.7,-7.0,0.8
O=C(c1ccc2c(c1)OCO2)N1CCCN(C(=O)c2ccc3c(c2)OCO3)CC1,0.3,74.2*,4.6,23.3,-4.0,0.8
O=C(N1CCN=C1SCc1cccnc1)C12CC3CC(CC(C3)C1)C2,0.9,8.7,-3.1,82.7*,6.2,0.2
C=CCn1c(SC(C)C(=O)NC2(C#N)CCCCC2)nnc1-c1ccc(OC)cc1 (stereo not given),0.7,26.4,2.1,37.5,-4.5,0.6
O=C(Nc1ccc(S(=O)(=O)NCc2ccco2)cc1)c1ccncc1,0,97.5*,-0.8,93.5*,-1.2,0.1
Cc1cc(NC(=O)Nc2cc(C)nn2-c2ccccc2)n(-c2ccccc2)n1,1,0.8,-0.1,14.1,0.6,0.9
Cc1ccc(N2CCN(c3ccc(C)cc3)C2c2cccnc2)cc1,0.7,34.5,0.3,76.5*,-2.0,0.2
CCCCOc1ccc(/C=N/NC(=S)Nc2cccc(C)c2C)cc1,1.3,-30.8,0.0,-31.6,2.8,1.3
Cn1c(SCc2cccc(Cl)c2)nc(C(F)(F)F)cc1=O,0.9,10.9,3.4,25.7,-0.7,0.7
O=C(NCc1ccccc1)c1ccccc1OCC(=O)N1CCCCC1,0,99.6*,-2.8,72.8*,1.9,0.3
O=C(NC1=NCCS1)c1csc2ccccc12,1.1,-11.9,·,43.5,·,0.6
O=S(=O)(c1ccc(Br)cc1)N1CCN(c2ccc3nnc(-c4ccccc4)n3n2)CC1,0.2,80.1*,-1.5,60.2*,0.5,0.4
Cc1ccccc1NC(=O)N1CCCC(c2nc(-c3ccc(F)cc3)no2)C1 (stereo not given),0.3,70.3*,·,53.6*,·,0.5
CC1CCCC(C)N1C(=O)Nc1cccc(Cl)c1 (stereo not given),1,1.6,5.0,39.8,-2.2,0.6
CC1(C)C(=O)Nc2ccccc2N1C(=O)COc1ncnc2c(Cl)cc(Cl)cc12,0.5,49.2,-11.1,77.3*,11.7,0.2
CC(=O)c1cccc(S(=O)(=O)N(CCCO)Cc2cc3ccc(C)cc3[nH]c2=O)c1,0.3,70.9*,-11.7,-0.4,11.7,1
CCCCOc1c(Cl)cc(CNC(C)(C)CO)cc1OCC,1,-4.6,-14.1,12.3,10.2,0.9
CN(Cc1ccccc1)S(=O)(=O)c1cccc2cccnc12,3*,-203.3,-10.9,79.7*,13.1,0.2
CCCCOc1cc(=O)[nH]c(=O)[nH]1,1.1,-14.1,2.9,-17.3,-3.4,1.2
CC(C)(C)c1ccc(C(=O)Nc2ccc(CC(=O)O)cc2)o1,1.1,-8.3,33.2,-2.9,-31.8,1
c1ccc(N2CCN(c3ccccc3)C2c2ccncc2)cc1,0.1,89.7*,-21.1,86.7*,23.9,0.1
SMILES,CYP2C9 act,CYP2C9 inhib,sEH inh,CYP2C19 inhib,sEH activator,CYP2C19 act
COc1ccc(/C=N/NC(=O)c2csc(-n3nc(C)cc3C(F)(F)F)n2)cc1,0.7,31.7,-0.2,22.9,-1.8,0.8
CN(CC(=O)NCc1ccc(Cl)cc1)S(=O)(=O)c1cccc2cccnc12,1.7,-72.0,1.5,45.2,-2.5,0.5
COc1ccccc1Oc1coc2cc(O)ccc2c1=O,2*,-95.6,5.8,7.0,-5.5,0.9
COC(=O)C1CCN(C(=O)N2CCOCC2)CC1,1,4.9,-2.8,13.1,2.5,0.9
CCOC(=O)c1c(NC(=O)/C=C/c2ccc3c(c2)OCO3)sc(C)c1CC,0.7,27.8,12.6,6.0,-10.7,0.9
CCOc1ccccc1CNC(=O)c1cc2oc3ccccc3c2n1C,1.9,-85.7,13.1,33.5,-14.1,0.7
CN1CCN(C2=C(Cl)C(=O)N(c3ccc(Cl)cc3)C2=O)CC1,0.4,56.2*,·,87.7*,·,0.1
COc1ccc(N2CCN(Cc3cc(=O)oc4cc(-c5ccccc5)c(O)cc34)CC2)cc1,0.9,13.8,-0.5,12.5,2.0,0.9
CCN1C(=O)c2cccc3c(S(=O)(=O)Nc4ccccc4)ccc1c23,0,100.3*,2.9,60.3*,0.6,0.4
O=S(=O)(NCc1ccc(Cl)cc1)c1cnc[nH]1,0,95.1*,11.0,78.2*,-8.1,0.2
COc1ccc(Cn2c(N)c(C#N)c3nc4ccccc4nc32)cc1,0.7,26.4,10.8,19.9,-13.4,0.8
CCn1ccc(C(=O)NC2=C(C#N)CCC2)n1,0.9,6.1,3.3,9.8,0.1,0.9
N#Cc1c(N)nc(SCC(=O)NC2CCCCC2)c(C#N)c1-c1ccc(Cl)cc1,1.1,-10.1,·,-5.0,·,1.1
CCOC(=O)C1=C(C)NC2=C(C(=O)CCC2)C1c1ccsc1 (stereo not given),0.6,39.4,5.3,53.0*,-10.3,0.5
N#Cc1c(N)nc(SCc2ccncc2)c(C#N)c1-c1cccs1,0.2,83.5*,·,57.6*,·,0.4
Cc1nc(C(=O)Nc2cc(Cl)ccc2Cl)nn1-c1cc(OC(C)C)c(Cl)cc1Cl,0.1,86.6*,-2.7,20.4,5.4,0.8
Cc1ccc2[nH]c3c(c2c1)CN(C(=O)CN1CCCc2ccccc21)CC3,1,4.8,·,38.8,·,0.6
CCOc1nc(NCCN2CCOCC2)nc(NC(C)C)n1,·,·,-0.9,·,6.5,·
CCCCCn1c(N2CCN(Cc3ccccc3)CC2)nc2c1c(=O)[nH]c(=O)n2C,0.6,42.8,3.1,61.0*,-5.0,0.4
C=CCn1c(SCc2ccccc2)nc2scc(-c3ccc(C)o3)c2c1=O,0.7,26.9,-3.6,11.6,6.6,0.9
CN(CC(=O)N1CCCCC1)S(=O)(=O)c1cccc2cccnc12,2.1*,-105.1,·,3.4,·,1
CCOC(=O)C1=C(C)NC(SCC(=O)O)=NC1c1ccccc1 (stereo not given),0.8,16.0,·,16.1,·,0.8
